# Laboratory results as given in the supplement of paper PMC10849652.
# Of roughly 8,800 targets only a part is listed; those with a hit were picked by preference. About 0.5% of all pairs of compound and target were hits.
# Columns and labels:
# Test in all cases: log2 fold change, soluble protein after heating vs DMSO (PISA); higher = thermal stabilisation; K562 lysate, 10 uM; active = over 0.2 and 3.5 SD of the protein, either way, in both replicates (recomputed)
# erlotinib = compound: C#Cc1cccc(Nc2ncnc3cc(OCCOC)c(OCCOC)cc23)c1 [erlotinib]
# In short: (§1)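 Values give the log-two fold change in thermal stability against solvent controls, from duplicates. Crude K562 extract at 1 mg/mL protein, made by dounce homogenisation in PBS pH 7.4 with 1 mM MgCl2, was treated with 10 μM compound for 30 min. After 3 min heating across 48°C-58°C, aliquots were pooled, adjusted to 0.5% NP-40 at 4°C and centrifuged at 21,000xg for 90 min. The supernatant was measured by TMTpro 16plex LC-MS/MS with channel sums equalised.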
# [1] = compound: C/C(=N\NC(=O)C1=CC(=CC=C1)S(=O)(=O)N2CCOCC2)/C3=C(C=CC(=C3)Cl)O
# In short: as §1
# [2] = compound: C1=CC(=CC=C1C2=NC3=C(N2)C=C(C=C3)C(=O)N)OC4=CC=C(C=C4)Cl
# In short: as §1
# [3] = compound: C1=CC2=C(C=CC(=C2)/C=C\3/C(=O)NC(=NCC4=CC=CS4)S3)N=C1
# In short: as §1
# [4] = compound: C1=CC2=NC=CN=C2C=C1/C=C/3\C(=O)NC(=O)S3
# In short: as §1
# [5] = compound: C1=CC=C(C=C1)C2=NC(=C(N2)C3=CC=NC=C3)C4=CC(=C(C=C4)Cl)O
# In short: as §1
# [6] = compound: C1=CC=C2C(=C1)C3=NNC4=CC=CC(=C43)C2=O
# In short: as §1
# [7] = compound: C1CCN(C1)C(=O)NC2=CC=CC(=C2)NC3=NC=C(C(=N3)NCCC4=CN=CN4)Br
# In short: as §1
# [8] = compound: C1CN(CCC1(CC2=CC=C(C=C2)Cl)N)C3=NC=NC4=C3C=CN4
# In short: as §1
# IRAK-1-4 Inhibitor I = compound: C1COCCN1CCN2C3=CC=CC=C3N=C2NC(=O)C4=CC(=CC=C4)[N+](=O)[O-] [IRAK-1-4 Inhibitor I]
# In short: as §1
# ibrutinib = compound: C=CC(=O)N1CCC[C@@H](n2nc(-c3ccc(Oc4ccccc4)cc3)c3c(N)ncnc32)C1 [ibrutinib]
# In short: as §1
# [9] = compound: CC(=O)c1cnc2ccc(-c3cc(Cl)c(O)c(Cl)c3)nc2c1N[C@H]1CC[C@H](CN(C)C)CC1
# In short: as §1
# ralimetinib = compound: CC(C)(C)Cn1c(N)nc2ccc(-c3[nH]c(C(C)(C)C)nc3-c3ccc(F)cc3)nc21 [ralimetinib]
# In short: as §1
# [10] = compound: CC(C)(O)CC(=O)NCCn1ccc2ncnc(Nc3ccc(Oc4cccc(C(F)(F)F)c4)c(Cl)c3)c21
# In short: as §1
# [11] = compound: CC(C)C1=C2N=C(C=C(N2N=C1)NCC3=CC=CC=C3)NCCCCCCN
# In short: as §1
# [12] = compound: CC1=C(C(CC(=O)N1)C2=CC=C(C=C2)C(F)(F)F)C(=O)NC3=C(C=C4C(=C3)C=NN4)F
# In short: as §1
# [13] = compound: CC1=C(C2=C(C=C1)C(=O)C3=CC=CC=C3N2CCCN)C
# In short: as §1
# [14] = compound: CC1=C(C=C(C=C1)NC(=O)C2=CC(=CC=C2)C(C)(C)C#N)NC3=CC4=C(C=C3)N=CN(C4=O)C
# In short: as §1
# [15] = compound: CC1=C(C=C(C=C1)NC(=O)C2=CC(=CC=C2)N(C)C)NC(=O)C3=CC=C(C=C3)O
# In short: as §1
# [16] = compound: CC1=CC=C(C=C1)SC2=C3C=C(SC3=CN=C2)C(=O)N
# In short: as §1
# UniProt Q8IZV5, sequence (Q8IZV5 whole entry, looked up): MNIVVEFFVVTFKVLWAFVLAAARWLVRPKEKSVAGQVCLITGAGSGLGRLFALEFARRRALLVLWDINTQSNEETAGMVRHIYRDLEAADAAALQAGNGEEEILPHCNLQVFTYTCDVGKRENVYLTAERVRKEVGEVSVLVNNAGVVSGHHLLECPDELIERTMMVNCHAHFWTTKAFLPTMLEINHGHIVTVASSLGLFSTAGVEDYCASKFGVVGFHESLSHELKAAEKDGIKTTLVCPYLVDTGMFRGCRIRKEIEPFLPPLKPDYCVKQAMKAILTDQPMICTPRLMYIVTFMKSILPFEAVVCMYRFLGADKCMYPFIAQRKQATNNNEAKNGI
# UniProt Q9Y4B4, sequence (Q9Y4B4 whole entry, looked up): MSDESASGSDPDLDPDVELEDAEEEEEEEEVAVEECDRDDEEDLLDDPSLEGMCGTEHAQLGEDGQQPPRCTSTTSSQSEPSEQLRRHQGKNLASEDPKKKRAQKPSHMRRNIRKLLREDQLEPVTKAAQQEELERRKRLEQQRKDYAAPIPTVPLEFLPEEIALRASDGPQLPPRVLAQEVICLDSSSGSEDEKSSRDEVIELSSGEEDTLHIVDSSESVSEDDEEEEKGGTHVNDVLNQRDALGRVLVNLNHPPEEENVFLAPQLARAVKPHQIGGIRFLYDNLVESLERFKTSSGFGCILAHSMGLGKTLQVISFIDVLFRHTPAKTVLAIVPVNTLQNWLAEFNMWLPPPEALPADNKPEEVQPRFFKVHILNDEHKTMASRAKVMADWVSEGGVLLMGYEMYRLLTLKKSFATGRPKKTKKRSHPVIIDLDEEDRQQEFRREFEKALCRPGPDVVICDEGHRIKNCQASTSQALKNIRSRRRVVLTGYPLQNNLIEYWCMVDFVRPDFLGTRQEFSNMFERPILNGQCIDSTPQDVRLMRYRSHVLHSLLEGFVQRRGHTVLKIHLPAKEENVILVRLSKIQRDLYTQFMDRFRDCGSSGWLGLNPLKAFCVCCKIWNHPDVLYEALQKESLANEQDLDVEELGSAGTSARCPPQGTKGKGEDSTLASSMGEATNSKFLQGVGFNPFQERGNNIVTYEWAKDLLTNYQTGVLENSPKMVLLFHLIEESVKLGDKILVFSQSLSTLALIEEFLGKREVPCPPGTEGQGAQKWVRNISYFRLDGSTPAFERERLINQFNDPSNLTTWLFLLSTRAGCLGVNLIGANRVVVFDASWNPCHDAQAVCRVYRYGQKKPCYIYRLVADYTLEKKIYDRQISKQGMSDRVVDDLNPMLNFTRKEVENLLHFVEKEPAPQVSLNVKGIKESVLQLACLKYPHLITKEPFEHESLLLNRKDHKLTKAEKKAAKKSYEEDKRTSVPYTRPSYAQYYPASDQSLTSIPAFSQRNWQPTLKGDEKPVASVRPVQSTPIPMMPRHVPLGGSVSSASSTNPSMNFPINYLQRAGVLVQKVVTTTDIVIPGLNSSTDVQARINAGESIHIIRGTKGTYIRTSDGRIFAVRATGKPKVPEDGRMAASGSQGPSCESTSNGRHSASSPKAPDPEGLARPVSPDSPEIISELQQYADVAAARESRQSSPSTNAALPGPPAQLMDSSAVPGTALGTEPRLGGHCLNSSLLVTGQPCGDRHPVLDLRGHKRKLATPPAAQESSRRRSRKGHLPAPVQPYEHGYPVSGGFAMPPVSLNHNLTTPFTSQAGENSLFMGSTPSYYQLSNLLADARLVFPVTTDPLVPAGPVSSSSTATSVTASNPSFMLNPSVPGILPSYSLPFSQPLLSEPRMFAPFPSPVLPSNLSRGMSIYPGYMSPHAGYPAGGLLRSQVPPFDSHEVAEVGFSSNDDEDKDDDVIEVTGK
# UniProt Q5HYI8, sequence (Q5HYI8 whole entry, looked up): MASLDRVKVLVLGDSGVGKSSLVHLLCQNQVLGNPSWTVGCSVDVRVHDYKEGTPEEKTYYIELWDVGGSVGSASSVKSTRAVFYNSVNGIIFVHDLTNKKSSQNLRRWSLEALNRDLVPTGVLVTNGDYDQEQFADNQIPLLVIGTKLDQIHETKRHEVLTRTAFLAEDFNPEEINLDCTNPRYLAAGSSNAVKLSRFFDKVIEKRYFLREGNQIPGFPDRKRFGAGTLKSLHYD
# UniProt Q16576, sequence (Q16576 whole entry, looked up): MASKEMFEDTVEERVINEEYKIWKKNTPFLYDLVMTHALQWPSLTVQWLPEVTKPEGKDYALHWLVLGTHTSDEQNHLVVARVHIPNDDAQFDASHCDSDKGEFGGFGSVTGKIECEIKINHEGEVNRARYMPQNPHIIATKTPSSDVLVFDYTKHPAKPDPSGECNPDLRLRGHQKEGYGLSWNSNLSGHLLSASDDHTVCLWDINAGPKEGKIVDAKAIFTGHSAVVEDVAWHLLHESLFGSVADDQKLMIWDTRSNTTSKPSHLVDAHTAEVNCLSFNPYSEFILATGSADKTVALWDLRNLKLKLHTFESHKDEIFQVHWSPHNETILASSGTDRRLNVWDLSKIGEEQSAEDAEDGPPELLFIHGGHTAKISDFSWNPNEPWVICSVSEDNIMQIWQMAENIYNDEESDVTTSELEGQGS
# UniProt Q8WWV3, sequence (Q8WWV3 whole entry, looked up): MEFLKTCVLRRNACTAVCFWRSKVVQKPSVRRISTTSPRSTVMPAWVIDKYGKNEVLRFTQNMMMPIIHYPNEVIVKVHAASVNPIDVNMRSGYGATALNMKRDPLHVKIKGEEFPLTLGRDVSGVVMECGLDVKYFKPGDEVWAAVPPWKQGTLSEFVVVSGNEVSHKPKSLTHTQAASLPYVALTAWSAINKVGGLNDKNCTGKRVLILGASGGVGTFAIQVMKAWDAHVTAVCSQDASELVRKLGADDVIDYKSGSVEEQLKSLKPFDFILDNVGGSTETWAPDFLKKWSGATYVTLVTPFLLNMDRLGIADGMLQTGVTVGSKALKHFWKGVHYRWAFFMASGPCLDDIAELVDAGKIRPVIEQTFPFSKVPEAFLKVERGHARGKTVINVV
# UniProt Q86VV8, sequence (Q86VV8 whole entry, looked up): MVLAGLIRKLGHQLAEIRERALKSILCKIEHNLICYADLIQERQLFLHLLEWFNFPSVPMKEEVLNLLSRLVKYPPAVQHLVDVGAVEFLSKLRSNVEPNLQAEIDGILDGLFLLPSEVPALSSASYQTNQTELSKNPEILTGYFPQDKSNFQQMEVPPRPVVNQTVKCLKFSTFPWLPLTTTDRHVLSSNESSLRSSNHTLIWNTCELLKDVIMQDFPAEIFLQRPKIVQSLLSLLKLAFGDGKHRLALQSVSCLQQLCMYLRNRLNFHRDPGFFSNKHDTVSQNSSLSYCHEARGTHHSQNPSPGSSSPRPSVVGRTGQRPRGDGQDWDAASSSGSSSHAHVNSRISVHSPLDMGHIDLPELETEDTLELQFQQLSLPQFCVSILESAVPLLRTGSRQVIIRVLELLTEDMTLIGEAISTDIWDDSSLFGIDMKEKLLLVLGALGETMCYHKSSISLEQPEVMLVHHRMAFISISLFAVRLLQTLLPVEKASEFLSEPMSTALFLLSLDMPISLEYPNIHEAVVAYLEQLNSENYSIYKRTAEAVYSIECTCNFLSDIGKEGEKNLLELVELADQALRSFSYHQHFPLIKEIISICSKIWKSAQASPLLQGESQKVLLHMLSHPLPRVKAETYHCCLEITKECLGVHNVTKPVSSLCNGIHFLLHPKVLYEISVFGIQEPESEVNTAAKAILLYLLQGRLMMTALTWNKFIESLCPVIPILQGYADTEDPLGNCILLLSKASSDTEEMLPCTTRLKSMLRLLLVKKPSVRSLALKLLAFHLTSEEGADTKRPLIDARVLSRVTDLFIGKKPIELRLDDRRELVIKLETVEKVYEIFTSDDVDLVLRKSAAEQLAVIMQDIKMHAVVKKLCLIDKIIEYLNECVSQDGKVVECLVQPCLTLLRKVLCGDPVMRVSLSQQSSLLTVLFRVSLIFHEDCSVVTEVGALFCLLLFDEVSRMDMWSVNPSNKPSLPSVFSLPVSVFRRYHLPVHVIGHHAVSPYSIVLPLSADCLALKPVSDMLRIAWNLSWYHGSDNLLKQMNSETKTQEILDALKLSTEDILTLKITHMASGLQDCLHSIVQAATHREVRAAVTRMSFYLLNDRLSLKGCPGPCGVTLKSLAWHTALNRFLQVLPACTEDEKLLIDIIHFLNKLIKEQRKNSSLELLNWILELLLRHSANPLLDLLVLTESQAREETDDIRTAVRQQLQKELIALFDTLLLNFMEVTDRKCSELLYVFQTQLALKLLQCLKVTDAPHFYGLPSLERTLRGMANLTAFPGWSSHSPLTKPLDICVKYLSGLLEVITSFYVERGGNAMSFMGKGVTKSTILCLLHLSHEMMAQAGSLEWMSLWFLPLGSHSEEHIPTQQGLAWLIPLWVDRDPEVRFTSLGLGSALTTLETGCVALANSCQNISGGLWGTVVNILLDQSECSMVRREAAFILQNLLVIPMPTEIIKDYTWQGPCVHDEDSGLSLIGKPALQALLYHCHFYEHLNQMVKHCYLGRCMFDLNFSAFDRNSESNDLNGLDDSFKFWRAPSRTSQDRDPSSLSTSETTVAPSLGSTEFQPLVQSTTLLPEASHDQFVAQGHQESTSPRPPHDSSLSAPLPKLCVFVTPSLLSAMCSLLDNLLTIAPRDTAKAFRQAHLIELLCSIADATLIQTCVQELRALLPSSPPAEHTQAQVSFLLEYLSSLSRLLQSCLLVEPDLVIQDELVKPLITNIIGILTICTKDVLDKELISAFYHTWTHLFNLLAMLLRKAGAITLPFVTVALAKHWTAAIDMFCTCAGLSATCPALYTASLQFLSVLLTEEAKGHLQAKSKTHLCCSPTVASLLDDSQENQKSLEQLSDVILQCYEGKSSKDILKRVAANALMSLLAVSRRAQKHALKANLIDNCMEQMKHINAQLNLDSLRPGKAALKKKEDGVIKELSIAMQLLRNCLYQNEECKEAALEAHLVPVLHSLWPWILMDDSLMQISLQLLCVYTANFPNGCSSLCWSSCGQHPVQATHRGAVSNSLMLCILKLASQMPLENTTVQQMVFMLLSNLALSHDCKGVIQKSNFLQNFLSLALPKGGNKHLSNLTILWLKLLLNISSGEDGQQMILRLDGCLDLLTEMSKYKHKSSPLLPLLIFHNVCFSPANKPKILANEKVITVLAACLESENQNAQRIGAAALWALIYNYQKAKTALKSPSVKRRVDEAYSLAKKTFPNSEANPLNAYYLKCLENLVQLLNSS
Target,log2 fold change (erlotinib),log2 fold change [1],log2 fold change [2],log2 fold change [3],log2 fold change [4],log2 fold change [5],log2 fold change [6],log2 fold change [7],log2 fold change [8],log2 fold change (IRAK-1-4 Inhibitor I),log2 fold change (ibrutinib),log2 fold change [9],log2 fold change (ralimetinib),log2 fold change [10],log2 fold change [11],log2 fold change [12],log2 fold change [13],log2 fold change [14],log2 fold change [15],log2 fold change [16]
RTN4IP1 (UniProt Q8WWV3),-0.028 (inactive),0.031 (inactive),-0.028 (inactive),0.065 (inactive),-0.017 (inactive),-0.003 (inactive),0.022 (inactive),0.033 (inactive),-0.016 (inactive),0.011 (inactive),0.073 (inactive),0.02 (inactive),0.012 (inactive),0.028 (inactive),-0.042 (inactive),-0.398 (active),-0.011 (inactive),-0.008 (inactive),-0.015 (inactive),-0.033 (inactive)
RABL3 (UniProt Q5HYI8),0.706 (active),-0.019 (inactive),-0.025 (inactive),0.011 (inactive),0.008 (inactive),0.96 (active),-0.041 (inactive),0.015 (inactive),0.017 (inactive),0.48 (inactive),0.017 (inactive),0.014 (inactive),0.153 (inactive),-0.05 (inactive),-0.047 (inactive),0.021 (inactive),-0.043 (inactive),0.003 (inactive),-0.141 (inactive),0.014 (inactive)
RFC4 (UniProt P35249),0.006 (inactive),0.027 (inactive),-0.033 (inactive),-0.027 (inactive),0.018 (inactive),0.007 (inactive),-0.056 (inactive),-0.022 (inactive),-0.012 (inactive),-0.018 (inactive),-0.01 (inactive),-0.008 (inactive),-0.01 (inactive),-0.015 (inactive),0.032 (inactive),0 (inactive),0.026 (inactive),-0.001 (inactive),0.002 (inactive),0.019 (inactive)
RPS26P11 (UniProt Q5JNZ5),-0.028 (inactive),-0.021 (inactive),-0.015 (inactive),-0.01 (inactive),0.039 (inactive),0.005 (inactive),-0.046 (inactive),-0.045 (inactive),0.008 (inactive),0.001 (inactive),-0.037 (inactive),0.004 (inactive),0.008 (inactive),-0.034 (inactive),-0.019 (inactive),-0.013 (inactive),-0.034 (inactive),0.024 (inactive),0.025 (inactive),0.016 (inactive)
RTTN (UniProt Q86VV8),-0.002 (inactive),-0.196 (inactive),-0.123 (inactive),-0.103 (inactive),0.045 (inactive),-0.043 (inactive),-0.056 (inactive),0.14 (inactive),0.036 (inactive),0.098 (inactive),0.095 (inactive),0.155 (inactive),0.145 (inactive),-0.137 (inactive),0.379 (inactive),-0.053 (inactive),0.015 (inactive),–,-0.004 (inactive),0.112 (inactive)
SEC24D isoform 2 (UniProt O94855),0.016 (inactive),0.04 (inactive),0.012 (inactive),0.008 (inactive),0.032 (inactive),0.022 (inactive),0.001 (inactive),-0.013 (inactive),0.004 (inactive),-0.002 (inactive),0.005 (inactive),-0.024 (inactive),0.01 (inactive),-0.018 (inactive),0 (inactive),-0.009 (inactive),-0.011 (inactive),0.019 (inactive),-0.035 (inactive),0.023 (inactive)
RAB27A (UniProt P51159),-0.045 (inactive),0.023 (inactive),-0.014 (inactive),0.009 (inactive),-0.009 (inactive),-0.003 (inactive),-0.025 (inactive),-0.031 (inactive),-0.015 (inactive),-0.049 (inactive),-0.011 (inactive),-0.035 (inactive),0.074 (inactive),0.033 (inactive),-0.054 (inactive),-0.044 (inactive),0.047 (inactive),-0.057 (inactive),0.006 (inactive),-0.026 (inactive)
RAE1 (UniProt P78406),0.045 (inactive),-0.036 (inactive),0.014 (inactive),0.046 (inactive),0.012 (inactive),-0.021 (inactive),-0.007 (inactive),-0.019 (inactive),0.033 (inactive),-0.024 (inactive),-0.033 (inactive),-0.01 (inactive),0.007 (inactive),0.185 (inactive),-0.007 (inactive),-0.022 (inactive),0.012 (inactive),-0.064 (inactive),0.011 (inactive),0.023 (inactive)
RECQL4 (UniProt O94761),-0.041 (inactive),0.023 (inactive),-0.025 (inactive),0.195 (inactive),-0.081 (inactive),0.018 (inactive),-0.039 (inactive),-0.035 (inactive),0.013 (inactive),0.015 (inactive),0.016 (inactive),–,-0.034 (inactive),-0.06 (inactive),0.039 (inactive),-0.017 (inactive),0.076 (inactive),0 (inactive),0.044 (inactive),–
RAB1B (UniProt Q9H0U4),-0.009 (inactive),-0.005 (inactive),0.011 (inactive),0.019 (inactive),-0.002 (inactive),0.005 (inactive),-0.008 (inactive),0.014 (inactive),0.003 (inactive),0.055 (inactive),-0.011 (inactive),-0.01 (inactive),-0.014 (inactive),-0.012 (inactive),-0.006 (inactive),0.02 (inactive),-0.014 (inactive),-0.036 (inactive),-0.011 (inactive),-0.006 (inactive)
RAPGEF4 (UniProt Q8WZA2),0.181 (inactive),0.057 (inactive),0.049 (inactive),-0.016 (inactive),-0.019 (inactive),-0.092 (inactive),-0.195 (inactive),-0.043 (inactive),0.12 (inactive),0.184 (inactive),-0.026 (inactive),-0.129 (inactive),-0.001 (inactive),-0.328 (inactive),0.044 (inactive),–,0.046 (inactive),0.442 (inactive),-0.004 (inactive),-0.166 (inactive)
RAD54L2 (UniProt Q9Y4B4),0.186 (inactive),-0.176 (inactive),-0.103 (inactive),-0.035 (inactive),-0.135 (inactive),–,0.002 (inactive),-0.046 (inactive),0.055 (inactive),–,-0.005 (inactive),0.23 (inactive),–,–,-0.073 (inactive),0.131 (inactive),-0.051 (inactive),0.031 (inactive),–,0.094 (inactive)
RDH10 (UniProt Q8IZV5),0.043 (inactive),0.001 (inactive),-0.019 (inactive),0.087 (inactive),-0.028 (inactive),-0.022 (inactive),-0.013 (inactive),0.024 (inactive),-0.023 (inactive),0.001 (inactive),0.016 (inactive),-0.015 (inactive),0.04 (inactive),-0.013 (inactive),0.03 (inactive),-0.007 (inactive),-0.033 (inactive),-0.045 (inactive),-0.034 (inactive),-0.016 (inactive)
RBBP7 (UniProt Q16576),-0.038 (inactive),-0.032 (inactive),-0.021 (inactive),-0.005 (inactive),0.007 (inactive),-0.014 (inactive),-0.008 (inactive),0.045 (inactive),-0.022 (inactive),-0.082 (inactive),0.062 (inactive),0.018 (inactive),0.018 (inactive),0 (inactive),-0.042 (inactive),-0.003 (inactive),0.014 (inactive),-0.114 (inactive),0.002 (inactive),-0.03 (inactive)
RNF149 (UniProt Q8NC42),-0.044 (inactive),-0.03 (inactive),0.003 (inactive),-0.046 (inactive),0.135 (inactive),-0.021 (inactive),-0.031 (inactive),–,–,0.068 (inactive),0.04 (inactive),0.023 (inactive),0.044 (inactive),-0.041 (inactive),-0.005 (inactive),-0.021 (inactive),0.001 (inactive),-0.014 (inactive),0.113 (inactive),0.06 (inactive)
